# Screens deposited in PubChem BioAssay by The Scripps Research Institute Molecular Screening Center.
# PPARg SRC-3 ag = promotes SRC-3 coactivator recruitment by human PPARgamma. actives 0.26% (n = 200,000). biochemical PPARgamma/SRC-3 coactivator recruitment assay. P37231. AID 731. activation, % at 8 µM; in the data active = activation above about 23%;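 also: 0% = DMSO and 100% = reference agonist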
# Target sequence (P37231 whole entry, looked up): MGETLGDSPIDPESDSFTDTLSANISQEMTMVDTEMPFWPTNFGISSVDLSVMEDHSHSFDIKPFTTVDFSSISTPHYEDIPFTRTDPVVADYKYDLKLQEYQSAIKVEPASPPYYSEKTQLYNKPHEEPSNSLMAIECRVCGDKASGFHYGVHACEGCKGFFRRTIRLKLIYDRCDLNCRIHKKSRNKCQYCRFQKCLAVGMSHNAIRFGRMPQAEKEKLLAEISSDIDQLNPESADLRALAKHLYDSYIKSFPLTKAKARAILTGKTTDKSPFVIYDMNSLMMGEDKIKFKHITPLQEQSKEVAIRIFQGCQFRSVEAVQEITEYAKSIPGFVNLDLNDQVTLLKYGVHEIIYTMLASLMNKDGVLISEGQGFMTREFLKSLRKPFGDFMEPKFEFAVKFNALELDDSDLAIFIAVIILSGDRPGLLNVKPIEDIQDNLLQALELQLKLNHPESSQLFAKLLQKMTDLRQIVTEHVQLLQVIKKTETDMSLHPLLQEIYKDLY
# SRC2 TRFRET art = counter-screen for PPARgamma SRC-2 recruitment agonists: TR-FRET artefact; AID 1049; actives 0.4% (n = 200,000); TR-FRET ratio at 8 µM; hits give high values
# PPARg SRC-1 ag = PPARgamma-driven SRC-1 recruitment agonism; P37231; PPARgamma-SRC-1 coactivator recruitment biochemical assay; activation, % at 8 µM; actives 0.41% (n = 200,000); AID 631; in the data active = activation above about 19%;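 also: 0% = DMSO and 100% = reference agonist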
# SRC1 TRFRET art = counter-screen for PPARgamma SRC-1 recruitment agonists: TR-FRET artefact. actives 0.34% (n = 99,000). TR-FRET ratio at 8 µM. AID 1051. TR-FRET detection artefact counter-screen, emission ratio; hits give high values; in the data active = TR-FRET ratio above about 2300
# PPARg SRC-2 ag = PPARgamma-driven SRC-2 recruitment agonism. P37231. PPARgamma LBD-SRC-2 recruitment, biochemical. activation, % at 8 µM. actives 0.34% (n = 200,000). AID 1032; in the data active = activation above about 22%;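 also: 0% = vehicle and 100% = reference agonist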
# SRC3 TRFRET art = flags TR-FRET format artefacts in PPARgamma SRC-3 recruitment agonist screen; actives 0.39% (n = 99,000); AID 1048; TR-FRET ratio at 8 µM; TR-FRET artefact counter-screen, PPARgamma/SRC-3 format; hits give high values
# The depositor's hits bear a star; · = no result given. A selection: hits, their analogues and other compounds. The true share with any hit is near 0.9%. Rule as the data show it, unless noted: active = TR-FRET ratio above about 2000; inactive = the rest.
SMILES,PPARg SRC-3 ag,SRC2 TRFRET art,PPARg SRC-1 ag,SRC1 TRFRET art,PPARg SRC-2 ag,SRC3 TRFRET art
c1ccc(-n2ncc3c2ncn2nc(-c4ccco4)nc32)cc1,15,2763*,12,·,47*,·
CC(C)(C)c1nnc(NC(=O)CN2C(=O)C3C4C=CC(C4)C3C2=O)s1 (configuration not stated),36*,1429,0,·,-11,·
CCn1c(CNC(=O)c2ccccc2F)nnc1SCC(=O)NC1CCCCC1C (configuration not stated),1,1465,4,1772,7,1640
C=CCn1c(=O)c2ccccc2n2c(SCc3nc(N)nc(Nc4ccccc4C)n3)nnc12,8,1648,22*,·,5,·
CC1CCc2sc(C(=O)Nc3nnc(SCc4ccc(F)cc4)s3)cc2C1 (configuration not stated),19,2241*,16,·,3,·
Cc1cc2cc(CNC(=S)Nc3ccc(OC(F)F)cc3)ccc2n1C,5,2063*,11,2282,11,2435*
COc1cccc(-c2nnc3sc(-c4ccccc4)nn23)c1,0,1625,6,1880,9,1488
C=CCn1c(=NC(=O)c2cc(-c3cccs3)nc3ccccc23)sc2cc(S(N)(=O)=O)ccc21,3,1739,7,1639,4,2319*
CCc1cc2ccc(C)cc2nc1SCC(=O)Nc1c[nH]c(=O)[nH]c1=O,3,1650,-1,1980,3,1611
CCS(=O)(=O)Nc1ccc(-c2nnc(SCC(=O)c3cccc(OC)c3)o2)cc1,2,1712,6,·,7,·
Cc1oc(-c2cccs2)nc1CN1CCN(C(C)C)C(CCO)C1 (configuration not stated),4,1302,1,1694,4,1723
Cc1ccc(NS(=O)(=O)c2ccc3[nH]c(=O)sc3c2)cc1,5,1615,9,1938,7,1674
O=C(c1cc2sccc2n1Cc1ccccc1)N1CCc2ccccc21,6,2447*,6,·,3,·
CCOC(=O)N1CCC(NC(=O)c2cc(C(=O)Nc3ccc(S(=O)(=O)N4CCCCC4)cc3)ccc2CO)CC1,1,1608,0,1534,0,1539
COC(=O)c1ccc(C(=O)OC)c(NC(=O)c2cc3ccccc3o2)c1,-4,1501,24*,·,4,·
Cc1ccc(-c2csc(NC(=O)c3cc([N+](=O)[O-])ccc3N3CCOCC3)n2)cc1,23*,1581,1,1659,-6,2579*
O=C1c2cccc(OCC(=O)N3CCCc4ccccc43)c2CCN1Cc1ccccc1,-3,1628,24*,1537,1,1467
Cc1ccc(S(=O)(=O)N2CCCC(C(=O)N(Cc3cccs3)C3CC3)C2)cc1 (configuration not stated),-1,2180*,5,1593,0,1683
COc1ccc(C2CC(c3ccccc3)=NN2C(=O)COC(=O)c2cnc(Cl)c(Cl)c2)cc1 (configuration not stated),-7,1668,-3,1574,-15,1351
CCOC(=O)c1sc(=NC(=O)COc2ccc(Cl)cc2)n(C)c1C,3,1448,-3,1669,5,1434
CC(NC(=O)c1cn(C(C)c2ccccc2F)nn1)c1ccncc1 (configuration not stated),6,1570,0,1780,3,1679
N#CC1=C(N)OC2=C(CC/C2=C\c2ccc(F)cc2)C1c1ccc(F)cc1 (configuration not stated),1,1504,-6,1727,7,1626
COc1ccc(C2=NN(C(=O)CSc3ncccn3)C(c3ccc(OC)cc3)C2)cc1 (configuration not stated),-1,1601,8,2104,5,1648
CCOC(=O)CNc1cccc(C(F)(F)F)c1,1,1538,1,1935,2,1716
CCc1ccc(OCC(=O)NNC(=O)CSc2ncnc3sc(C)c(C)c23)cc1,19,1696,54*,·,11,·
SMILES,PPARg SRC-3 ag,SRC2 TRFRET art,PPARg SRC-1 ag,SRC1 TRFRET art,PPARg SRC-2 ag,SRC3 TRFRET art
CC(C)(C)C1CCC(=NOC(=O)c2ccc(F)cc2)CC1 (configuration not stated),7,1680,-2,1589,-1,1669
CC(C)Cc1nc(Cl)c(C#N)c2c1CCCC2,21,1374,-7,1692,-6,2298*
Cc1nc2cc(C(=O)O)ccc2n1-c1ccc(F)cc1F,6,1608,0,·,6,·
COc1ccc(S(=O)(=O)N2CCCOC2CNC(=O)C(=O)NCc2ccco2)cc1 (configuration not stated),0,1479,5,1755,1,1690
Cc1cccn2cc(-c3c[nH]c4ccccc34)nc12,6,1734,16,2206,0,1746
CN1CCC(N(C)C(=S)NC(=O)c2cc(-c3cccc(Br)c3)nc3ccccc23)CC1,2,1696,18,2128,6,1719
Cc1onc(-c2c(F)cccc2Cl)c1C(=O)Nc1nnc(C2CC2)s1,7,1619,7,·,8,·
CC1(C)Nc2ccccc2N(Cc2ccc([N+](=O)[O-])cc2)C1=O,-4,1455,-3,1728,0,1403
CCOC(=O)c1ccc(N2CSC3=C(C#N)C(c4cccs4)CC(=O)N3C2)cc1 (configuration not stated),19,2211*,7,·,20,·
COc1ccc2nc(C)cc(SCC(=O)NNC(=O)COc3ccc(C)cc3)c2c1,11,1879,16,·,16,·
Cc1n[nH]c(C)c1S(=O)(=O)N(CC(=O)Nc1ccc2c(c1)OCCO2)c1ccc(C(C)C)cc1,0,1632,7,·,24*,·
CC(C)CCNC(=O)CCCCn1c(=O)[nH]c2ccsc2c1=O,4,1656,7,1798,-1,1529
CC1(CCC#N)N=C(SCCC#N)N(c2ccccc2)C1=O (configuration not stated),2,1990*,2,·,8,·
O=C(c1cc(-c2ccccn2)nc2c(Cl)cccc12)N1CCN(S(=O)(=O)c2ccccc2)CC1,5,2813*,10,2197,0,3978*
O=S(=O)(c1ccccc1)c1nc(-c2ccco2)oc1N1CCOCC1,3,1561,26*,·,5,·
Cc1ccc(C(=O)c2cnc3cc4c(cc3c2S(=O)(=O)c2ccccc2)OCCO4)cc1,-2,1863,-7,2238,0,2485*
Cc1cc([N+](=O)[O-])ccc1N=Nc1c(N)[nH]n(-c2ccccc2)c1=O,6,1291,-2,2323*,3,1687
O=C(O)c1cnn(-c2ccccc2)c1-n1cccc1,14,1618,3,·,7,·
N#Cc1cc(C(=O)c2ccccc2OCC(=O)Nc2ccccc2Cl)cn(C2CCCCC2)c1=O,1,1657,4,1593,11,2092*
COc1ccc2sc3ccccc3c(=O)c2c1,3,2220*,3,·,6,·
O=C(Nc1ccc2oc(-c3ccncc3)nc2c1)c1ccc(F)cc1,9,1538,9,1768,7,1522
CCOC(=O)c1sc(NC(=O)CSc2nnnn2-c2ccc(C)c(C)c2)nc1C,-6,4861*,-2,·,156*,·
Cc1ccc(-c2cc(-c3ccccc3)c(C#N)c(Br)n2)cc1,-1,1632,56*,3299*,-2,1644
